Assay outcomes (PubChem)
Mac1 fbg inh: inhibitors of human CD11b/CD18 binding to fibrinogen. 0.54% of 93,000 active. inhibition, % at 10 µM. K562 CD11b/CD18 adhesion to fibrinogen, ATPlite luminescence; Mn2+ added to activate the integrin. P05107+P11215;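 active = primary inhibition of 50% or more at 10 µM, then 40% or more on retest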
Target sequence (P05107 whole entry, looked up, other chains not shown): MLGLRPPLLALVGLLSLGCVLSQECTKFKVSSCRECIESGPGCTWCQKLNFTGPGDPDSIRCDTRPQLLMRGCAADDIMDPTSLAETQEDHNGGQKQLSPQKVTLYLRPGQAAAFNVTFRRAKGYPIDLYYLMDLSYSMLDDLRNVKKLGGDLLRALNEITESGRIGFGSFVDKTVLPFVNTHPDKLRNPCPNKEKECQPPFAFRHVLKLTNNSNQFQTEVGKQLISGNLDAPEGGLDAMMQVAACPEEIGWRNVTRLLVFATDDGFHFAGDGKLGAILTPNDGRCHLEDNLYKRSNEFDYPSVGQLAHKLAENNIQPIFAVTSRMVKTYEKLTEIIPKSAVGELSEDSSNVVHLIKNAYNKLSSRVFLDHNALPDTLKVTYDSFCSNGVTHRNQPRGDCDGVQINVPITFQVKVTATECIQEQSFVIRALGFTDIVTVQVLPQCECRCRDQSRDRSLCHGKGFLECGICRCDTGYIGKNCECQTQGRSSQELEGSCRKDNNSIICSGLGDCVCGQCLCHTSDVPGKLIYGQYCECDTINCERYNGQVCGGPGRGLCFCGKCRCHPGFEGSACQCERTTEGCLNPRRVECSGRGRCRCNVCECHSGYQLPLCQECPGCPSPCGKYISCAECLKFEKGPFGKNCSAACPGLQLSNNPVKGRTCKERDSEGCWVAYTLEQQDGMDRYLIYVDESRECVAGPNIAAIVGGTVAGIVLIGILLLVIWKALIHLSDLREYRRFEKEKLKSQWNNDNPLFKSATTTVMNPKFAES
GALR2 ag: agonists of human galanin receptor 2 (GALR2). AID 803. GALR2-expressing cells, agonist activation read-out. 0.48% of 140,000 active. activation, % (concentration not given with the values). O43603; in the data active = activation above about 5%, passing the limit was not always enough;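 also: 0% = vehicle buffer wells and 100% = reference agonist at full effect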
S1P2 antag: blocks the human S1P2 receptor; 0.21% of 97,000 active; AID 736; inhibition, % at 5 µM; cell-based S1P2 antagonist assay, inhibition at 5 uM; in the data active = inhibition above about 45%;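 also: CRE beta-lactamase reporter cells expressing human S1P2 stimulated with S1P; 0% = agonist at EC80 alone and 100% = agonist plus reference antagonist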
CD11b adhes enh: increases human CD11b/CD18 adhesion to fibrinogen; P05107+P11215; K562 CD11b/CD18 adhesion to fibrinogen, ATPlite luminescence; activation, % at 10 µM; 0.07% of 93,000 active;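 active = 10 µM primary screen giving 50% or more activity, confirmed by 40% or more on retest at that dose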
GALR2 antag: GALR2 (human) receptor antagonism; O43603; GALR2-expressing cells, antagonist mode; inhibition, % at 4 µM; 0.39% of 140,000 active; AID 828;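 also: cells stimulated with galanin 1-16 at roughly its EC80; 0% = agonist challenge control and 100% = basal control without agonist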
S1P2 agonist: agonists of human S1P2 receptor; O95136; S1P2-expressing cell line, agonist reporter read-out; activation, % at 4.5 µM; 0.46% of 97,000 active; AID 729; in the data active = activation above about 16%;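 also: 0% = vehicle low control and 100% = maximal reference agonist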
GALR2 blk conf: confirmation of human galanin receptor 2 (GALR2) antagonists | shares compounds with GALR2 antag | GALR2-expressing cells, antagonist mode, inhibition | inhibition, % at 4 µM | 60% of 480 active | AID 866;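 also: cells stimulated with galanin at about its EC80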
BLA inhib ctr: inhibits beta-lactamase reporter in GALR2 antagonist counterscreen; CHO NFAT-BLA reporter, beta-lactamase FRET, thapsigargin-stimulated; shares compounds with GALR2 antag; inhibition, % at 4.2 µM; 36% of 480 active; AID 867;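 active = inhibition above the mean inhibition across tested compounds plus 3 SD, cut at about 27% in these data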;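 also: 0% = 500 nM thapsigargin stimulated wells and 100% = unstimulated BSA only wells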
Numbers without * were called inactive; / = no result given. Shown are actives, neighbours in structure and some others; about 1.5% of the full set was active somewhere. Rule as the data show it, unless noted: active = inhibition above about 27%; inactive = the rest.

SMILES	Mac1 fbg inh	GALR2 ag	S1P2 antag	CD11b adhes enh	GALR2 antag	S1P2 agonist	GALR2 blk conf	BLA inhib ctr
Nc1nonc1C(=O)NCCNCc1cc(Br)ccc1OCc1ccccc1F	-10.6	-1.9	72.9*	2.1	31.5*	-3.2	33.0*	52.4*
COc1cc(/C=C(/C(=O)c2cccs2)c2nc3ccccc3[nH]2)cc(OC)c1O	15.1	-3.1	44.3	-4.6	32.2*	-9.0	31.5*	34.5*
O=C(CSC(=S)N1CCN(c2ccccc2)CC1)Nc1nc(-c2ccccc2)c(-c2ccccc2)o1	/	-0.9	/	/	16.1	/	/	/
O=C(NNC1=C(C(=O)C(F)(F)F)CCC1)c1cccc(O)c1	/	-3.0	-9.1	/	7.1	-5.1	/	/
CCN(CC)c1ccc(/C=N/Nc2nc3ccccc3[nH]2)cc1	/	4.2	/	/	41.7*	/	35.1*	22.7
CCOC(=O)c1ccc(N2C(=O)CC(N3CCC(O)(c4ccc(Br)cc4)CC3)C2=O)cc1 (stereo unspecified)	-22.8	4.5	46.4*	-6.1	29.8*	-7.6	39.6*	3.3
COc1ccccc1Nc1nc(-c2c(C)[nH]c3ccccc23)cs1	/	2.4	/	/	30.4*	/	18.2	15.4
O=C1C=CC(=O)C(C2=C3C(=O)N(CCc4ccccc4)CC(=O)N3CCC2)=C1	/	0.2	/	/	39.5*	/	60.2*	80.9*
Cc1ccc(-n2c3c(c(=O)[nH]c2=O)C(NS(=O)(=O)c2ccc(Cl)cc2)(C(F)(F)F)C(=O)N3)cc1 (stereo unspecified)	-0.7	-0.8	/	-2.3	-9.0	/	/	/
O=C(CSc1cccc(C(F)(F)F)c1)Nc1cc(S(=O)(=O)N2CCCC2)ccc1Cl	/	-0.3	/	/	-17.7	/	/	/
Cn1c(-c2c(N)n(CCCc3ccccc3)c3nc4ccccc4nc23)nc2ccccc21	6.5	0.3	75.1*	-1.9	38.3*	-13.2	51.5*	54.7*
O=C(c1ccc2nc(N3CCOCC3)sc2c1)N1CCCC1	3.5	-1.9	/	-2.2	9.8	/	/	/
CC[C@@H]1C=C(C)C[C@H](C)C[C@H](OC)[C@H]2O[C@@](O)(C(=O)C(=O)N3CCCC[C@H]3C(=O)O[C@H](/C(C)=C/[C@@H]3CC[C@@H](O)[C@H](OC)C3)[C@H](C)[C@@H](O)CC1=O)[C@H](C)C[C@@H]2OC	/	-1.1	/	/	101.1*	/	103.1*	103.6*
Cc1cc(C)c2nc(SCC(=O)NCCC3=CCCCC3)cc(C)c2c1	-8.3	-0.2	/	2.8	4.2	/	/	/
CC(C)CCNC(=O)CN(CC1CCCO1)C(=O)CCC(=O)Nc1ccccn1 (stereo unspecified)	-9.6	-1.8	23.8	0.7	3.8	-4.8	/	/
COc1ccc(C(=O)c2cc([N+](=O)[O-])ccc2N2CCOCC2)cc1	/	2.3	/	/	33.9*	/	27.9*	49.5*
S=C(Nc1cccc(Cl)c1)Nc1cccc2cnccc12	66.0	-0.8	/	-10.5	30.0*	/	21.6	10.6
Oc1ccccc1N=Nc1nc(-c2ccccc2)c(-c2ccccc2)[nH]1	-0.2	-1.6	8.9	-3.8	29.1*	-3.5	33.5*	14.7
Cc1cc(=O)[nH]c(N/N=C/c2sccc2C)n1	/	-1.8	/	/	-1.1	/	/	/
O=c1cc(-c2ccccc2Cl)oc2cc(O)cc(O)c12	/	-2.5	/	/	-1.4	/	/	/
CCOc1cc(C2C3=C(CCCC3=O)N(CCC(=O)O)C3=C2C(=O)CCC3)ccc1OS(=O)(=O)c1ccc(C)cc1	/	1.1	/	/	-1.8	/	/	/
O=C1N/C(=N\N=C\c2ccc3ncccc3c2)SC1Cc1ccc(SC(F)F)cc1 (stereo unspecified)	15.0	-2.2	8.2	-0.9	2.2	-6.2	/	/
CCCn1c(C)nc2c(c1=O)c1nc3ccccc3nc1n2CCc1ccccc1	/	-3.1	-1.9	/	4.4	-3.6	/	/
CCOc1ccc(C(C)NC(=O)C2CCC2)cc1 (stereo unspecified)	/	-1.7	/	/	-5.2	/	/	/
CC(=O)C1=C(c2ccc(Br)cc2)C(=O)c2ccccc2C1=O	/	-1.7	/	/	35.4*	/	26.5	16.3
SMILES	Mac1 fbg inh	GALR2 ag	S1P2 antag	CD11b adhes enh	GALR2 antag	S1P2 agonist	GALR2 blk conf	BLA inhib ctr
C=CCn1cc(/C=N/Nc2nc3ccccc3[nH]2)c2ccccc21	65.6	-0.7	/	-1.5	28.1*	/	29.0*	10.8
Nc1c(C(=O)Nc2nc3ccccc3s2)sc2nc(-c3cccs3)ccc12	15.5	0.2	73.3*	6.3	40.8*	-12.6	49.1*	48.9*
COc1ccc(-c2cn3c(C)c(C(=O)Nc4ccncc4)sc3n2)cc1	7.8	-5.3	19.3	1.4	7.4	-8.7	/	/
O=C(CCl)NC(=O)NC12CC3CC(CC(C3)C1)C2	/	-0.9	/	/	7.4	/	/	/
O=C(CN(CC1CCCO1)C(=O)CCC(=O)Nc1ccccn1)NCc1ccccc1 (stereo unspecified)	/	-3.3	-3.7	/	29.7*	-2.9	8.2	8.8
CCOC(=O)c1c(N/N=C/c2ccncc2)n[nH]c1C	/	-0.8	/	/	-10.0	/	/	/
Cc1ccc(Nc2nc(N/N=C/c3c[nH]c4ccccc34)nc(N3CCOCC3)n2)cc1	/	-0.6	/	/	15.9	/	/	/
CCCCCCn1nc(C(=O)Nc2nc3c(s2)CCCC3)c2ccccc2c1=O	-0.1	-1.6	/	1.1	2.6	/	/	/
CC(C)OC(=O)CSc1nc2ccccc2s1	8.1	-2.5	-24.2	-3.4	33.7*	-3.5	6.3	15.5
CCCOc1ccccc1C1NC(=O)NC(C)=C1C(=O)OCCOCC (stereo unspecified)	-4.6	-2.1	16.8	-1.7	-10.9	-5.9	/	/
Nc1ccc2c(C(F)(F)F)cc(=O)oc2c1	-24.4	1.6	35.0	-3.6	39.1*	2.8	22.9	45.6*
Cc1cccnc1Nc1nc(-c2ccccn2)cs1	6.2	-1.2	11.6	1.8	27.4*	0.0	50.7*	31.2*
Cc1ccc(S(=O)(=O)N2CCN(C(C)C(=O)Nc3ccccc3-c3ccccc3)CC2)cc1 (stereo unspecified)	/	-1.3	/	/	6.1	/	/	/
Cc1ccc(/C=C/C(=O)c2cc(Br)ccc2OC(=O)c2ccco2)cc1	-9.6	-0.9	11.3	2.8	-7.3	-7.5	/	/
NC(=O)c1ccccc1NC(=O)Nc1cccc(Cl)c1Cl	/	-1.6	/	/	52.7*	/	69.0*	32.6*
COc1ccc(CNC(=O)Cc2nn(C)c(=O)c3ccccc23)cc1	/	-0.7	21.4	/	36.0*	-2.0	23.0	5.5
c1ccc(CN2CCN(c3ncnc4c3[nH]c3ccccc34)CC2)cc1	/	0.3	78.1*	/	35.7*	-6.4	39.7*	18.6
COCCCn1c(N)c(-c2nc3ccccc3n2C)c2nc3ccccc3nc21	-4.8	-2.0	29.9	2.5	23.5	-9.9	/	/
CCOC(=O)C(=CNc1ccc(NC2=NCC(C)S2)cc1)C(=O)OCC (stereo unspecified)	/	2.1	/	/	32.6*	/	45.0*	37.2*
Cc1ccsc1/C=N/Nc1nc2ccccc2[nH]1	-6.4	-1.4	/	-0.2	32.5*	/	38.4*	11.6
C=CCSC(=C(C#N)C#N)c1cc2c([nH]1)CCCC2	103.4	-1.4	8.2	-9.6	30.6*	-5.0	27.0*	17.2
O=C(C1=NN(c2ccccc2)C2C(=O)N(c3ccccc3Cl)C(=O)C12)c1ccccc1 (stereo unspecified)	6.2	-0.7	/	10.8	28.6*	/	24.6	41.9*
COc1ccc2c(c1)[nH]c1c(N3CCN(Cc4ccc5c(c4)OCO5)CC3)ncnc12	82.8*	-0.1	86.7*	-11.8	37.5*	-9.2	43.8*	15.9
